Measurements published in PubChem BioAssay (NCATS).
Several values for one entry are separate records, joined by “and”; a condition that tells them apart may be missing. Equal values may be shown once. Inconclusive results are not listed. Entries that show only a call come without a potency. The source holds several records for some structures; these can differ, active in one and inactive in another. Activity calls are given as the source filed them. Calls come from the whole dose curve; as a rule, active = well fitted curve in the direction sought with a large enough effect; inconclusive = small, poorly fitted or top-dose-only effect, or another doubt; inactive = no such curve, though single readings can be large; an effect the other way counts as inactive or inconclusive.

What was measured:
[1] = target: Cytochrome P450 2C9 (Homo sapiens) (UniProt P11712); experiment: qHTS Assay for Inhibitors and Substrates of Cytochrome P450 2C9 (AID 883); note: nearly all actives have a fitted effect of over 60% in size; note: potency is the fitted concentration of half-maximal effect
Cytochrome P450 2C9 (Homo sapiens), sequence (P11712 whole entry, looked up): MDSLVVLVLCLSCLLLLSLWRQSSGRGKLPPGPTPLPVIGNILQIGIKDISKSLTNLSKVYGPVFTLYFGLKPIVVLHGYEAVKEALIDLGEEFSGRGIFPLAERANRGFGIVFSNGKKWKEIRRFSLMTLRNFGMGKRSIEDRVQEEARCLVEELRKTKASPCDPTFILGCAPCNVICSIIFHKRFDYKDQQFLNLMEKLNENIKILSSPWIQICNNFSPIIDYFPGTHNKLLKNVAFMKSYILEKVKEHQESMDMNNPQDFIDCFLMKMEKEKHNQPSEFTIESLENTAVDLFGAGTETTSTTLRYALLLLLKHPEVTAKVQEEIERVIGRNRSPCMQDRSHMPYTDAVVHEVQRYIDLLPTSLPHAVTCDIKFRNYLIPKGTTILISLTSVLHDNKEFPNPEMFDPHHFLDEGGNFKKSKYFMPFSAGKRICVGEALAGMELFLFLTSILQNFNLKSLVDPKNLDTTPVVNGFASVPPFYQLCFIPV
Outline: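 CYP2C9 deoxyluciferin hydroxylation, 37C, 60 min with NADPH regeneration; 10nM enzyme, 100uM Luciferin-H (KM). Glo detection reagent stopped reaction; luminescence normalized to sulphaphenazole (57uM) full inhibition.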

[2] = target: Cytochrome P450 3A4 (Homo sapiens) (UniProt P08684); experiment: qHTS Assay for Inhibitors and Substrates of Cytochrome P450 3A4 (AID 884); note: nearly all actives have a fitted effect of over 50% in size; note: potency is the fitted concentration of half-maximal effect; for activity change, negative = inhibition: series mostly up to about 57 µM
Cytochrome P450 3A4 (Homo sapiens), sequence (P08684 whole entry, looked up): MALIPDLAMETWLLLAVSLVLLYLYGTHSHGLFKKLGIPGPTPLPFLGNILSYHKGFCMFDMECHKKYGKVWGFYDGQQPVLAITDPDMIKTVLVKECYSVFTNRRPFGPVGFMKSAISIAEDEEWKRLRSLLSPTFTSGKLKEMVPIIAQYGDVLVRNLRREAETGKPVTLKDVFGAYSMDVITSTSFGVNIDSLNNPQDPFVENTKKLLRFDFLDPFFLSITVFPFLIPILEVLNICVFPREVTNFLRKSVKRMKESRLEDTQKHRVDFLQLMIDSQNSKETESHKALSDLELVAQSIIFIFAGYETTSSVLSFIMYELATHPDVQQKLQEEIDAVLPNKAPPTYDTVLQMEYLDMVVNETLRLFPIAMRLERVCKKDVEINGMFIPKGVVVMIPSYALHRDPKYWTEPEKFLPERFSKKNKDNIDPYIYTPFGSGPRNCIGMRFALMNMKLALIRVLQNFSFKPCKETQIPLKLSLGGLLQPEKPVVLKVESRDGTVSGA
Outline: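 Luminescent readout of luciferin produced by CYP3A4 (20 nM) dealkylation of Luciferin-PPXE, 25 uM (its KM). NADPH-driven reaction ran 60 min at RT after 10 min compound preincubation; data scaled to 57 uM ketoconazole as 100% inhibition.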

[3] = target: Cytochrome P450 3A4 (Homo sapiens) (UniProt P08684); experiment: qHTS Assay for Activators of Cytochrome P450 3A4 (AID 885); note: nearly all actives have a fitted effect of over 65% in size
Outline: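 Luminescent readout of luciferin formed from 25 uM Luciferin-PPXE (KM level) by 20 nM CYP3A4 in 200 mM KPO4, with 60 min NADPH-driven reaction at room temperature after 10 min compound exposure. Ketoconazole (57 uM) defined 100% inhibition.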

[4] = target: Cytochrome P450 2D6 (Homo sapiens) (UniProt P10635); experiment: qHTS Assay for Inhibitors and Substrates of Cytochrome P450 2D6 (AID 891); note: nearly all actives have a fitted effect of over 60% in size; note: potency is the fitted concentration of half-maximal effect;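 for activity change, negative = inhibition: luciferin methyl ether substrate demethylated by CYP2D6 with NADPH regeneration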
Cytochrome P450 2D6 (Homo sapiens), sequence (P10635 whole entry, looked up): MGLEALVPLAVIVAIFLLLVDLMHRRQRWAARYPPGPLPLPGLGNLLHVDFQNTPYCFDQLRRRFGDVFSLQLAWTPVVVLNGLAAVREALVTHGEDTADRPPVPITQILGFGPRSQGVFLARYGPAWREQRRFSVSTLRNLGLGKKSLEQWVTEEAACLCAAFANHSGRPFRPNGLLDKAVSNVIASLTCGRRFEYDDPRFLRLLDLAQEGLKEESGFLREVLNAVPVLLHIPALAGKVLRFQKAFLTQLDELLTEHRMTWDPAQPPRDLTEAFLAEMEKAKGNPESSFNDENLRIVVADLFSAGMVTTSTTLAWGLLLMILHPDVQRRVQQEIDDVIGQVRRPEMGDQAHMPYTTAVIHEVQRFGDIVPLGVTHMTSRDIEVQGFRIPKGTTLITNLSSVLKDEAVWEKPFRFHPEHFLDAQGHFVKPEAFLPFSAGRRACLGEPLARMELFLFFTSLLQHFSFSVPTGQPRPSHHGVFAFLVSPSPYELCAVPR
Outline: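 Luminescent read-out of luciferin formed by 5 nM human CYP2D6 demethylating 30 uM Luciferin-ME EGE (Km level) over 60 min at room temperature after NADPH regeneration addition. Data normalized to full inhibition by 1.43 uM quinidine.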

[5] = target: Cytochrome P450 2C19 (Homo sapiens) (UniProt P33261); experiment: qHTS Assay for Inhibitors and Substrates of Cytochrome P450 2C19 (AID 899); note: nearly all actives have a fitted effect of over 60% in size; note: potency is the fitted concentration of half-maximal effect
Cytochrome P450 2C19 (Homo sapiens), sequence (P33261 whole entry, looked up): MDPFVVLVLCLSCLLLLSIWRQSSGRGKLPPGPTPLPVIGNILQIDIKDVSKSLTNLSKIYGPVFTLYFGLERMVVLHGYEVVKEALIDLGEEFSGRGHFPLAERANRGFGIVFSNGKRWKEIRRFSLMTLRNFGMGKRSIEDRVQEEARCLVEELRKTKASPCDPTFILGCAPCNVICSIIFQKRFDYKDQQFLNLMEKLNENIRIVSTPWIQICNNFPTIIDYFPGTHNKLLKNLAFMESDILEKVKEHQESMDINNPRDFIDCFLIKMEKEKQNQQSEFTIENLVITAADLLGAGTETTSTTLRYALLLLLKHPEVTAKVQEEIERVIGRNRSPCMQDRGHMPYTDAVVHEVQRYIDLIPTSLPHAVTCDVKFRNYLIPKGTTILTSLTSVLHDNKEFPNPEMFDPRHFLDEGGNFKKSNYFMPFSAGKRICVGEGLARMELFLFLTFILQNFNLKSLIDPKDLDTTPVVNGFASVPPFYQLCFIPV
Outline: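 In 50mM KPO4, the reaction held 5nM enzyme and KM-level (10uM) Luciferin-H EGE; it ran 60 min at 37C after NADPH regeneration and a 10 min compound preincubation. Luminescence values were scaled to 57uM ketoconazole as complete inhibition.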

SMILES | Potency [1] | Potency [2] | activity change, positive = activation [3] | Potency [4] | Potency [5] | activity change, negative = inhibition [2]
CN(C)c1cccc(OC2C=CC(C#Cc3ccccc3)OC2CO)c1 (stereo not given) | inactive | 3.98 µM (active) | -83.1% [at 11.4 µM] (inactive) | inactive | 3980 nM (active) | –
CCCCC1CN2C(CCC(C)C2c2ccc(Br)cc2)C(=O)O1 (stereo not given) | inactive | 3.98 µM (active) | -38.2% [at 11.4 µM] (inactive) and -43.4% [at 11.4 µM] (inactive) and -62.6% [at 11.4 µM] (inactive) | inactive | 1260 nM (active) | –
COc1ccc(OC2C=CC(C#Cc3ccc(F)cc3F)OC2CO)cc1 (stereo not given) | inactive | 3.98 µM (active) and 3.16 µM (active) | -84.9% [at 11.4 µM] (inactive) and -82.9% [at 11.4 µM] (inactive) | inactive | 398 nM (active) | –
CCOC(=O)[C@]1(C(/C=C/c2ccco2)NC(=O)OC)CCCC1=O (stereo not given in full) | inactive | – | – | inactive | inactive | -21.5% [at 11.4 µM] (inactive)
CCOC(=O)CCCCC1=CC2=CC(=O)C(C)(O)C(=O)C2=CO1 (stereo not given) | inactive | – | – | inactive | inactive | -20.4% [at 11.4 µM] (inactive)
COC(=O)CC1=COC2OCC3=CC[C@@H]1C32 (stereo not given in full) | inactive | – | – | inactive | inactive | -15.8% [at 11.4 µM] (inactive)
COc1cc(C2NC(C(=O)O)Cc3c2[nH]c2ccccc32)cc(OC)c1OC (stereo not given) | inactive | – | – | 1260 nM (active) | inactive | -17.2% [at 11.4 µM] (inactive)
CCC(=O)CC(NC(=O)OC)c1ccc(F)cc1 (stereo not given) | inactive | – | – | inactive | inactive | -17.9% [at 11.4 µM] (inactive)
CC(=O)c1ccc(C2C=CC(O)C(CO)O2)cc1 (stereo not given) | inactive | – | – | inactive | inactive | -3.24% [at 11.4 µM] (inactive)
COc1cc(C2c3[nH]c4ccccc4c3CC3C(=O)N4C(Cc5c([nH]c6ccccc56)C4c4cc(OC)c(OC)c(OC)c4)C(=O)N32)cc(OC)c1OC (stereo not given) | inactive | – | – | inactive | inactive | -16.6% [at 11.4 µM] (inactive)
CC(C)CC1OCCC=CC1C (stereo not given) | inactive | – | – | inactive | inactive | -2.57% [at 11.4 µM] (inactive)
CC(C)CN1CCc2nc(-c3ccccc3)c3c(c2CC1)COC(C)C3 (stereo not given) | inactive | – | – | inactive | inactive | -18.5% [at 11.4 µM] (inactive)
COC(=O)NC(CC(C)=O)c1ccc(Cl)cc1 (stereo not given) | inactive | – | – | inactive | inactive | -19.1% [at 11.4 µM] (inactive)
COC(=O)C/C=C/C(C)C(OC)c1ccccc1Br (stereo not given) | inactive | – | – | inactive | inactive | -5.95% [at 11.4 µM] (inactive)
CC1CCC2C(=O)N3CCCC3C(=O)N2C1c1ccc(Br)cc1 (stereo not given) | 631 nM (active) and inactive | – | – | inactive | inactive | -43.7% [at 11.4 µM] (inactive) and -27.2% [at 11.4 µM] (inactive)
C=CCOCC1CN2C(CCC(C)C2c2ccc(Br)cc2)C(=O)O1 (stereo not given) | inactive | – | – | inactive | inactive | -11.7% [at 11.4 µM] (inactive)
COC1C(O)COC1/C=C/c1ccccc1 (stereo not given) | inactive | – | – | inactive | inactive | -19.7% [at 11.4 µM] (inactive)
CC1(C)OC(C(O)(c2cccc3c2oc2ccccc23)c2cccc3c2oc2ccccc23)C(C(O)(c2cccc3c2oc2ccccc23)c2cccc3c2oc2ccccc23)O1 (stereo not given) | inactive | – | – | inactive | inactive | -15.2% [at 11.4 µM] (inactive)
COC(=O)NC(c1cccc(F)c1)[C@@]1(C(=O)OC)CCCC1=O (stereo not given in full) | inactive | – | – | inactive | inactive | -15.7% [at 11.4 µM] (inactive)
CC12C=C(/C=C/C=C/c3ccco3)C(C)(C1)C(/C=C/c1ccco1)CC2=O (stereo not given) | inactive | – | – | inactive | inactive | 5.62% [at 11.4 µM] (inactive)
CCOC(=O)[C@]1(C(NC(=O)OC)c2ccco2)CCCC1=O (stereo not given in full) | inactive | – | – | inactive | inactive | -19.8% [at 11.4 µM] (inactive)
Cc1ccc(OC2C(O)COC2/C=C/C#Cc2ccc(C(C)(C)C)cc2)cc1 (stereo not given) | inactive | – | – | inactive | inactive | -23% [at 11.4 µM] (inactive) and -25.5% [at 11.4 µM] (inactive)
CC(C)C(=O)NC(=O)C1CCCN1C(=O)/C=C/c1ccccc1 (stereo not given) | inactive | – | – | inactive | inactive | -10.1% [at 11.4 µM] (inactive)
